PubChem BioAssay (NCATS)
Several values for one entry are separate records, joined by “and”; a condition that tells them apart may be missing. Equal entries are not always repeated. Records with an inconclusive call do not appear. Activity calls are given as the source filed them. Unless noted, calls come from the whole dose curve; as a rule, active = well fitted curve in either direction with a large enough effect (not every such curve was filed as active); inconclusive = small, poorly fitted or top-dose-only effect, or another doubt; inactive = flat fitted curve, though single readings scatter.

Experiments:
[1] = molecular target: Cytochrome P450 3A4 (Homo sapiens) (UniProt P08684); assay: qHTS Assay for Inhibitors and Substrates of Cytochrome P450 3A4 (AID 884; active = well fitted curve in the direction sought with a large enough effect; an effect the other way counts as inactive or inconclusive; note: potency is the fitted concentration of half-maximal effect; nearly all actives have a fitted effect of over 50% in size)
Cytochrome P450 3A4 (Homo sapiens), sequence (P08684 whole entry, looked up): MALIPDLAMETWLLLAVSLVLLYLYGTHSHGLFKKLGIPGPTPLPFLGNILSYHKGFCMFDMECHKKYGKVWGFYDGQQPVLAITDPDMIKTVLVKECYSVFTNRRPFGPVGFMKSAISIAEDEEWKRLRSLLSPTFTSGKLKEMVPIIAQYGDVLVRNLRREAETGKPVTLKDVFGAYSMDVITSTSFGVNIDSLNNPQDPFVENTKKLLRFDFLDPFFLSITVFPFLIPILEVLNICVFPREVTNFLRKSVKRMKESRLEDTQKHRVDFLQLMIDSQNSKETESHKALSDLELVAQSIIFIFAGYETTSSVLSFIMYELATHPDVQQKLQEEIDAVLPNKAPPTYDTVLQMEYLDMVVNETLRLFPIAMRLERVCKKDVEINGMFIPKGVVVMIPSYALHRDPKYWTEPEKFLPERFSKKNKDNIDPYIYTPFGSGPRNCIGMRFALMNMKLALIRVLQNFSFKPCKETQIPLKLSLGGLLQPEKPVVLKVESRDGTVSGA
Procedure, shortened: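 Luminescent readout of luciferin produced by CYP3A4 (20 nM) dealkylation of Luciferin-PPXE, 25 uM (its KM). NADPH-driven reaction ran 60 min at RT after 10 min compound preincubation; data scaled to 57 uM ketoconazole as 100% inhibition.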

[2] = molecular target: Cytochrome P450 3A4 (Homo sapiens) (UniProt P08684); assay: qHTS Assay for Activators of Cytochrome P450 3A4 (AID 885; active = well fitted curve in the direction sought with a large enough effect; an effect the other way counts as inactive or inconclusive; note: nearly all actives have a fitted effect of over 65% in size)
Procedure, shortened: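 Human CYP3A4 dealkylates Luciferin-PPXE to luciferin, which luciferase detection converts to light. Substrate was at its KM (25uM), buffer 200mM KPO4, reaction 60 min at RT.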

[3] = qHTS Assay for Lipid Storage Modulators (AID 1519; calls by dose curve); details: Drosophila S3 cells, BODIPY lipid droplet/cell ratio, laser cytometry, cells loaded with oleic acid
Procedure, shortened: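 Cells seeded at 5,000 per well were treated with compounds over a concentration series and loaded with oleic acid (400 uM, as added). Lipid droplet fluorescence (488 nm excitation, 500-530 nm channel) was read by laser-scanning cytometry and normalized to 20 uM Triacsin C.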

[4] = molecular target: Ubiquitin carboxyl-terminal hydrolase 1 (Homo sapiens) (UniProt O94782); assay: Inhibitors of USP1/UAF1: Pilot qHTS (AID 504865; active = well fitted curve in the direction sought with a large enough effect; an effect the other way counts as inactive or inconclusive;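 note: rhodamine fluorescence freed from ubiquitin-rhodamine substrate followed over time; top concentration of the series differs between compounds; % is set by controls: 0 for no effect and ±100 for the full control effect; nearly all actives have a fitted effect of over 35% in size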)
Ubiquitin carboxyl-terminal hydrolase 1 (Homo sapiens), sequence (O94782 whole entry, looked up): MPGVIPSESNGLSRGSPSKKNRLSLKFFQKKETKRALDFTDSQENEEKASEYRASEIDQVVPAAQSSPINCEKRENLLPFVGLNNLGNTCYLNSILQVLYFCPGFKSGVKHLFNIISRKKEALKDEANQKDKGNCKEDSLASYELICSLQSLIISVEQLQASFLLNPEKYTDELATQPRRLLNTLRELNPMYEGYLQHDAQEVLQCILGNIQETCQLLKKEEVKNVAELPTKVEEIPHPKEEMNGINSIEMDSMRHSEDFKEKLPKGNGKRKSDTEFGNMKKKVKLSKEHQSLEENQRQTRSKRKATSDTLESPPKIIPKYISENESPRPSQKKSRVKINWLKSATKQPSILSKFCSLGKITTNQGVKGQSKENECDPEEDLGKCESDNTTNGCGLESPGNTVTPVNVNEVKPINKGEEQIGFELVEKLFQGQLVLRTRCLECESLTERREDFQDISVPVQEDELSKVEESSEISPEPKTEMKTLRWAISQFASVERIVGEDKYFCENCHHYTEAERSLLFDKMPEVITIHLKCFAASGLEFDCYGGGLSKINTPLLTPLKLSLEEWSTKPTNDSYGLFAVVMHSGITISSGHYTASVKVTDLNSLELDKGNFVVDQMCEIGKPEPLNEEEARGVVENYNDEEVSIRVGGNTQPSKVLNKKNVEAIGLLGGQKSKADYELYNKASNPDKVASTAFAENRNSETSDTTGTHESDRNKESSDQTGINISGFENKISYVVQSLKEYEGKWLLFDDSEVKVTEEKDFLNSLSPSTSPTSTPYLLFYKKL
Procedure, shortened: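 1nM USP1/UAF1 + cpd, 15 min RT; start w/ Ub-Rho 150nM final; kinetic FL 480/540 nm, 6 reads q60 s. Buffer 50mM HEPES pH 7.8, 0.5mM EDTA, 1mM TCEP, 0.01% Tween-20, 0.1 mg/ml BSA.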

[5] = AP1 Signaling Pathway (AID 357); details: ME-180 AP-1-bla reporter, EGF-induced, beta-lactamase ratio, 5 h; at 7.69 µM (top of the series) unless noted;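 note: ME-180 reporter cells stimulated with EGF at its EC50 level; % is set by controls: 0 for no effect and ±100 for the full control effect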
Procedure, shortened: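 AP-1-bla ME-180 cells, Opti-MEM + 0.5% dialyzed FBS, plated overnight 37 °C. Cpd titration + EC50 EGF, 5 h 37 °C. CCF4 2.5 h RT; ex 405, em 460/530 ratio → %activity, AC50.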

[6] = Stat Signaling Pathway (AID 446); details: ME-180 (cervical carcinoma) SIE beta-lactamase reporter, IL-6 stimulated, 5 h;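 note: ME-180 cervical cancer cells given 40 pM IL-6 alongside compound; SIE-controlled beta-lactamase reporter measured as 460/530 nm FRET emission ratio; % is set by controls: 0 for no effect and ±100 for the full control effect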
Procedure, shortened: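 Normalization used AC90 stimulation (300 pM IL-6) and AC90 inhibition (125 nM pan-JAK inhibitor at 40 pM IL-6). The underlying signal is SIE-driven beta-lactamase in ME-180 cells after 5 h IL-6 exposure with compound.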

[7] = molecular target: Glucocorticoid receptor (Homo sapiens) (UniProt P04150); assay: GR-EFC Redistribution (AID 451; calls by dose curve; note: potency is the fitted concentration of half-maximal effect); details: CHO-K1 GR-EFC translocation, beta-gal luminescence, 2 h
Glucocorticoid receptor (Homo sapiens), sequence (P04150 whole entry, looked up, the tested form may be a part): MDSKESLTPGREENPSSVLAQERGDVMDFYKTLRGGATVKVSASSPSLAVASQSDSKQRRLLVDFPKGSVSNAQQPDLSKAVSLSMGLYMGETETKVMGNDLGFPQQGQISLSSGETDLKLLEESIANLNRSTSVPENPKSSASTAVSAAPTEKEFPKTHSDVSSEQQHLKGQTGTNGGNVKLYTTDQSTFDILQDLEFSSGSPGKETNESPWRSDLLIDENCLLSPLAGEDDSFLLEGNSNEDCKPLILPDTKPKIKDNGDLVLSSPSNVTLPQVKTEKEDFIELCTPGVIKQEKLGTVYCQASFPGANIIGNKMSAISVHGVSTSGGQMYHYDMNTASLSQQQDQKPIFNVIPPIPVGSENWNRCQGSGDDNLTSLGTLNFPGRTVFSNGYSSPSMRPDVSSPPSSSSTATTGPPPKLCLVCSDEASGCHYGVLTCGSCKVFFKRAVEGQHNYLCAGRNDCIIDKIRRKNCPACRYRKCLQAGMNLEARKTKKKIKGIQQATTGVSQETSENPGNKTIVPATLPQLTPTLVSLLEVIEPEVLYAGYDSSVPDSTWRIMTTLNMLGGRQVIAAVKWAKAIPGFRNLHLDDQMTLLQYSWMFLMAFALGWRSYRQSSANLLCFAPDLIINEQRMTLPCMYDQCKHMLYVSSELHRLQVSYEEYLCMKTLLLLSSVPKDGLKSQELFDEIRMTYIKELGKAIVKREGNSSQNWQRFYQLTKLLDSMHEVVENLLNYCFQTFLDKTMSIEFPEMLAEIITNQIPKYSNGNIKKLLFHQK
Procedure, shortened: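 CHO-K1 cells expressing nuclear EA and GR-ED fragments of b-gal; compounds titrated up to 46 uM final, 2 h at 37 C. GR nuclear translocation read as complemented b-gal luminescence after 1 h RT detection.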

[8] = molecular target: Mitogen-activated protein kinase 10 (Mus musculus) (UniProt Q61831); assay: JNK3 AlphaScreen Assay (AID 530);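 note: kinase came from lysate of stimulated human HepG2 cells; signal reports phosphorylation of biotinylated GST-cJun 1-79 at Ser73 with 10 µM ATP; % is set by controls: 0 for no effect and ±100 for the full control effect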
Procedure, shortened: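 Activity was read by AlphaScreen after JNK3-containing HepG2 lysate (cytokine pre-activated) phosphorylated biotinylated GST-cJun with 10 uM ATP at room temperature. Phospho-Ser73 cJun antibody with Protein-A acceptor beads provided detection.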

[9] = molecular target: 3',5'-cyclic-AMP phosphodiesterase 4B (Homo sapiens) (UniProt Q07343); assay: qHTS Assay for Inhibitors of PDE-IV (AID 607; active = well fitted activation curve with a large enough effect in the main read-out, with a control signal flat, not every such curve was filed as active; note: % of control where 0% means no effect)
3',5'-cyclic-AMP phosphodiesterase 4B (Homo sapiens), sequence (Q07343 whole entry, looked up): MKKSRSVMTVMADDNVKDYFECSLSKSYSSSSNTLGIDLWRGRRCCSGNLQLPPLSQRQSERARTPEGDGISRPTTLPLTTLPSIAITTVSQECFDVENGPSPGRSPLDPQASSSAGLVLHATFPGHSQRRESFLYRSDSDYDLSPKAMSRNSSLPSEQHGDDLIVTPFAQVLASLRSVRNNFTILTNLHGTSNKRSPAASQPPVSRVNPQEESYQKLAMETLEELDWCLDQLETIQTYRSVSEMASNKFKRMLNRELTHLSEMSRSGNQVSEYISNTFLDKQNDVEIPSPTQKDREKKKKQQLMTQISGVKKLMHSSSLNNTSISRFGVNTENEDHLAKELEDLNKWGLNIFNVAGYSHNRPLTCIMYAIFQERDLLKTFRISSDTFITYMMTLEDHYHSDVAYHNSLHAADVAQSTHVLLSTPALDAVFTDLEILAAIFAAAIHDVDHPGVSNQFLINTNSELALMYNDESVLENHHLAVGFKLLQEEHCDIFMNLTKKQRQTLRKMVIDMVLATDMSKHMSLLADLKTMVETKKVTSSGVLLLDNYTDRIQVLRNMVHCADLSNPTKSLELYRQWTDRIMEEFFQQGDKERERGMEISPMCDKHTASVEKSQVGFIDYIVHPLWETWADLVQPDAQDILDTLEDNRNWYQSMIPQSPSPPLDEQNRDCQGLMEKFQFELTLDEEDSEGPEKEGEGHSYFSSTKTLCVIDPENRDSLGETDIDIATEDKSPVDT
Procedure, shortened: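 HEK293 ACTOne cells with CNG channel (1000/well), endogenous PDE4; membrane potential dye, compounds up to 22.9 uM final. Fluorescence Ex 535/Em 590; RO 20-1724 (100 uM final) as reference.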

[10] = molecular target: Cytochrome P450 1A2 (Homo sapiens) (UniProt P05177); assay: p450-cyp1a2 (AID 410; calls by dose curve;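 note: -100% = full effect of reference inhibitor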)
Cytochrome P450 1A2 (Homo sapiens), sequence (P05177 whole entry, looked up): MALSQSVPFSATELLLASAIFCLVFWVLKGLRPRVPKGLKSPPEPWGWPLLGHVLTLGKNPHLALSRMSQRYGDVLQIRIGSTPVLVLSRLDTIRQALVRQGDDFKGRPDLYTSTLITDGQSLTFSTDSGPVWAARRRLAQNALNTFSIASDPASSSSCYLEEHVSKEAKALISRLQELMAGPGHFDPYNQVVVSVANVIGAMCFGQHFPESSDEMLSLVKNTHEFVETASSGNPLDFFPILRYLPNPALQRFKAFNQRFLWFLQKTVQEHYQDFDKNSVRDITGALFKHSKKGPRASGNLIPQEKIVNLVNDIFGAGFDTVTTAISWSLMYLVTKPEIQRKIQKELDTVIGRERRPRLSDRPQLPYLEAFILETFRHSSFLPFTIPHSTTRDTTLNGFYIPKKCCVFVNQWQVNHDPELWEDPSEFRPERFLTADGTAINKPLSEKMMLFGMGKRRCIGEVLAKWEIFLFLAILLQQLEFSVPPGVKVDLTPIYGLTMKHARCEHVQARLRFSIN
Procedure, shortened: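 O-Demethylation of luciferin 6' methyl ether by human CYP1A2 is monitored as luciferase luminescence. Substrate sits at Km (100uM); enzyme is 20nM. Values are scaled to 57 uM furafylline as maximal inhibition.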

[11] = NFAT Signaling Pathway (AID 444); details: Jurkat NFAT-bla M1, carbachol, beta-lactamase ratio, 5 h; at 7.69 µM (top of the series) unless noted;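 note: carbachol stimulus at about its EC50 of 1 µM final; % is set by controls: 0 for no effect and ±100 for the full control effect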
Procedure, shortened: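 Jurkat cells with NFAT-driven β-lactamase reporter and co-expressed M1 receptor, stimulated with carbachol (final 1 uM, ~EC50), compound titration, 5 h at 37 °C. CCF4 loaded 1 h at RT; 460/530 nm ratio gave %activity and AC50.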

[12] = molecular target: Glucocorticoid receptor (Homo sapiens) (UniProt P04150); assay: GR-GFP Redistribution (AID 450;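 active = compounds whose dose series gives a full or clear partial fitted curve of increased nuclear translocation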; note: potency is the fitted concentration of half-maximal effect); details: U2OS GR-GFP nuclear translocation, laser cytometry, 2 h
[13] = qHTS profiling for inhibitors of Plasmodium falciparum proliferation (AID 504749; active = well fitted curve in the direction sought with a large enough effect; an effect the other way counts as inactive or inconclusive;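 note: 0% = DMSO vehicle and full inhibition = artemisinin control; nearly all actives have a fitted effect of over 60% in size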); details: P. falciparum in erythrocytes, SYBR Green DNA, 72 h, at 12.8 µM (top of the series)
Procedure, shortened: (§1)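 Each compound contacts P. falciparum-infected red blood cells for 72 h at 37 C; lysis buffer (Tris, EDTA, saponin, Triton X, SYBR Green I) is added and fluorescence measured next morning; values normalized to controls.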

AS120 = assay: as above; details: P. falciparum in erythrocytes, SYBR Green DNA, 72 h; series mostly up to 28.7 µM
Procedure, shortened: as §1

CP203 = assay: as above; details: P. falciparum in erythrocytes, SYBR Green DNA, 72 h; series mostly up to 12.8 µM
Procedure, shortened: as §1

CP291 = assay: as above; details: P. falciparum in erythrocytes, SYBR Green DNA, 72 h; series mostly up to 12.8 µM
Procedure, shortened: as §1

DFO2036 = assay: as above; details: P. falciparum in erythrocytes, SYBR Green DNA, 72 h; series mostly up to 12.8 µM
Procedure, shortened: as §1

[14] = measured here: cell count channel max response
[15] = measured here: lipid channel max response
[16] = at 7.69 µM (top of the series) unless noted

COC(=O)C1OC(=O)C2OC23[C@]2(C)C(O)CC4C(C)(C)C(OC(C)=O)CC(OC(C)=O)[C@@]4(C)C2CC[C@@]13C (some centres undefined)
active: Potency [1] 251 nM and 794 nM
17.7% and 13.2%: max response [3, 15]
17.5% and 7.5%: max response [3, 14]
inactive: Potency [2] | activity change, negative = inhibition ([3]; at 57.5 µM (top of the series)) -1.67% and 3.12% | Potency [4]

Cn1cccc1C(=O)N1CCC2(CCCN(c3ccncc3)C2)CC1
8.08%: max response [3, 14]
18.3%: max response [3, 15]
inactive: activity change, negative = inhibition [5] 11.9% | activity, negative = inhibition [6, 16] 0.921% | Potency [7] > 46 µM | Potency [8] | Potency [9] | activity change, negative = inhibition ([3]; at 57.5 µM (top of the series)) 5.74%

NC(N)=NC[C@@H]1COC2(CCCCC2)O1
-12.6%: max response [3, 15]
inactive: activity change, negative = inhibition [5] 13.7% [at 17.2 µM] | Potency [10] | activity change, negative = inhibition [11] 18.5% [at 17.2 µM] | activity, negative = inhibition [6, 16] 6.54% [at 17.2 µM] | Potency [12] > 20.6 µM | Potency [7] > 20.6 µM | Potency [8] | Potency [9] | activity change, negative = inhibition ([3]; at 25.7 µM (top of the series)) -0.418% | Potency [4] | activity, negative = inhibition ([13]; parasite line A) -12.1% | activity, negative = inhibition ([13]; parasite line B) -13% | Potency (AS120) | Potency (CP203) | Potency (CP291) | Potency (DFO2036)
-12.5%: max response [3, 14]

Cc1ccccc1[C@@H](OCCN(C)C)c1ccccc1
1.49%: max response [3, 15]
inactive: activity change, negative = inhibition [5] 26.9% [at 17.2 µM] | Potency [10] | activity, negative = inhibition ([6]; at 17.2 µM (top of the series)) 5.39% | activity, negative = inhibition ([6]; at 38 µM (top of the series)) 20.8% | Potency [12] > 46 µM and > 20.6 µM | Potency [7] > 46 µM and > 20.6 µM | Potency [8] | Potency [9] | Potency [2] | activity change, negative = inhibition ([3]; at 25.7 µM (top of the series)) -1.18%
0.329%: max response [3, 14]

CCN1C(=O)N[C@@H](c2ccccc2)C1=O
-10.1%: max response [3, 14]
inactive: activity change, negative = inhibition [5] -1.74% [at 17.2 µM] | Potency [10] | activity change, negative = inhibition [11] 1.96% [at 17.2 µM] | activity, negative = inhibition [6, 16] -21.2% [at 17.2 µM] | Potency [12] > 20.6 µM | Potency [7] > 20.6 µM | Potency [8] | Potency [9] | activity change, negative = inhibition ([3]; at 25.7 µM (top of the series)) -2.13% | Potency [4] | activity, negative = inhibition ([13]; parasite line A) -3.65% | activity, negative = inhibition ([13]; parasite line B) 13.5% | Potency (AS120) | Potency (CP203) | Potency (CP291) | Potency (DFO2036)
-9.51%: max response [3, 15]

C[C@H]1NC(=O)NC1=O
-2.21%: max response [3, 14]
-1.48%: max response [3, 15]
inactive: activity change, negative = inhibition [5] 18% [at 17.2 µM] and -9.42% [at 17.2 µM] | Potency [10] | activity change, negative = inhibition [11] -10.2% [at 17.2 µM] and -1.97% [at 17.2 µM] | activity, negative = inhibition [6, 16] -29.7% [at 17.2 µM] and -2.24% [at 17.2 µM] | Potency [12] > 20.6 µM | Potency [7] > 20.6 µM | Potency [8] | Potency [9] | activity change, negative = inhibition ([3]; at 25.7 µM (top of the series)) -0.728% | Potency [4]
